Most compounds without a hit are left out; they make up all but 2.2% or so of the library.
Nrf2 block: Nrf2 qHTS screen for inhibitors. A549 ARE-Fluc reporter, luciferase luminescence, 18-24 h. Potency, µM (titrated, usually from 46 µM), hits mostly inhibitors. hit rate 2.1% among 360,000. AID 504444, 2011; further: nearly all actives have a fitted effect of over 60% in size
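Nrf2 activity is the BugLite luminescence, read 15 min after reagent at room temperature, following CellTiter-Fluor cytotoxicity readout (30 min, 37C). Compound titrations were applied for 18-24 h to 5000 A549 ARE_Fluc cells/well in 5% FBS OPTI-MEM.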
B2AR arrestin: qHTS assay of beta-arrestin-biased ligands of beta2-adrenergic receptor; Beta-2 adrenergic receptor (Homo sapiens), P07550; beta-arrestin recruitment to beta2AR, cell-based reporter; Potency, µM (highest dose often 46.1 µM), usual class: activators; hit rate 0.02% among 330,000; AID 492947, 2010; further: nearly all actives have a fitted effect of over 65% in size
Target sequence (P07550 whole entry, looked up): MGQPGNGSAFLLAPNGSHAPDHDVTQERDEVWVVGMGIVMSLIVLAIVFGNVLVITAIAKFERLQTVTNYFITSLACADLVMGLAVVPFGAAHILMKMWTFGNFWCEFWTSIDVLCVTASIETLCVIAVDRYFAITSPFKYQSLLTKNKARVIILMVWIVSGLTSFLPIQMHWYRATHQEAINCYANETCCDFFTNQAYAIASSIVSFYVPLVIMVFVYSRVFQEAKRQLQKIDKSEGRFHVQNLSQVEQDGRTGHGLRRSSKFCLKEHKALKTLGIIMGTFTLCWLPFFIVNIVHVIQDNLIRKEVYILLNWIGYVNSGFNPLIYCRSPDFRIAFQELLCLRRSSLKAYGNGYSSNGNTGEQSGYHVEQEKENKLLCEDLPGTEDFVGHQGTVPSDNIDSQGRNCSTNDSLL
miR-21 act: qHTS Assay for Modulators of miRNAs and/orActivators of miR-21; HeLa miR-21 FLuc reporter, luciferase, 48 h; Potency, µM (titrated, usually from 38.3 µM), usual class: activators; 340,000 tested, under 10 active;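 further: miR-21 action dims this reporter so a rising signal means less miR-21 action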
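HeLa cells endogenously expressing miR-21, stably carrying CMV-driven firefly luciferase with a downstream miR-21 binding site, 2000 cells/well. Titrations up to approximately 40 uM, 48 hours; luciferase luminescence read.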
Nrf2 ARE act: qHTS of Nrf2 Activators; AREc32 ARE-luciferase reporter (MCF7-derived line), luminescence, 24 h; Potency, µM (series often up to 46.1 µM), hits mostly activators; hit rate 0.31% among 410,000; further: nearly all actives have a fitted effect of over 65% in size
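Cells of the AREc32 ARE-luciferase line are plated in OPTI-MEM containing 5% FBS and left overnight at 37 deg C. Compounds are pinned in, incubation continues 24 hr, and firefly luciferase signal is then measured.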
A549 tox: Nrf2 qHTS screen for inhibitors: counterscreen for cytotoxicity; Potency, µM (doses to about 46 µM), usual class: inhibitors; hit rate 0.16% among 390,000; A549 ARE-Fluc cells, CellTiter-Fluor viability, 18-24 h
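Cytotoxicity counterscreen: CellTiter-Fluor fluorescence was measured in A549 ARE_Fluc cells after 18-24 h of compound exposure in a concentration series. The subsequent BugLite luminescent read reports ARE-luciferase activity.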
A number is an active result; . = inactive; ? = inconclusive; / = no result given; [ ] = remark or other dose. The call rests on the fitted dose curve; in most records, active means well fitted curve in the direction sought with a large enough effect; inconclusive means small, poorly fitted or top-dose-only effect, or another doubt; inactive means no such curve, though single readings can be large; an effect the other way counts as inactive or inconclusive.

SMILES | Nrf2 block | B2AR arrestin | miR-21 act | Nrf2 ARE act | A549 tox
COc1ccc(NC(=O)C#Cc2ccccc2)cc1 | . | . | . | 14µM | .
CN(C)c1ccc(C=c2c3cc(O)ccc3n3c2cc(-c2ccccc2)[n+]3C)cc1 | 18µM | / | / | . | ?
COc1ccc(/C=C/C(O)=C2/C(=O)N(C)C3(C)CC2c2ccccc2O3)cc1 (centres undefined) | 29µM | . | . | . | ?
CCN1CCN(c2ccc(Nc3ccnc4ccccc34)cc2)CC1 | . | . | / | . | 6.5µM
O=S(=O)(c1ccc2c(c1)OCCO2)N1CCN(S(=O)(=O)c2cccs2)CC1 | . | / | / | / | .
O=C(Nc1cccc(Cl)c1)c1cccc(Oc2ccc([N+](=O)[O-])cc2Cl)c1 | 21µM | . | . | . | .
Cn1nc(C(F)(F)F)c(/C=N/OC(=O)c2ccccc2)c1Sc1ccc(Cl)cc1 | 15µM | . | . | . | .
Cc1cc2c(s1)c1cnn(Cc3cccc(C(F)(F)F)c3)c(=O)c1n2C | . | / | / | / | .
COc1ccc(C2Nc3ccccc3C(=O)N2Cc2ccccc2)cc1COc1ccc([N+](=O)[O-])c(C)c1 (centres undefined) | . | / | / | / | .
O=[N+]([O-])c1ccccc1/C=C/C=N/n1c(-c2ccco2)n[nH]c1=S | . | . | . | 10µM | .
Cc1cc2c(s1)c1cnn(Cc3ccc4ccccc4c3)c(=O)c1n2C | . | / | / | / | .
COC(=O)c1ccc(C[n+]2ccccc2)cc1 | . | . | . | . | .
CC(=O)Nc1ncc(N=Nc2cccc(C(F)(F)F)c2)s1 | . | . | . | ? | 12µM
Cc1cc[n+](CC(=O)c2ccccc2)c2ccccc12 | . | . | . | . | .
O=C(C#Cc1ccccc1)Nc1ccc(F)cc1 | . | . | . | ? | .
Cc1oc2c(c1C(=O)N1CCC(C)CC1)C(=O)c1ccccc1C2=O | 26µM | . | . | . | ?
CN(C)S(=O)(=O)c1cccc(NC(=O)CNc2cccc(S(=O)(=O)N3CCCCC3)c2)c1 | / | / | / | . | /
COc1ccc(C(=O)Nc2ccc(C(=O)c3ccccc3)cc2)cc1 | 9.2µM | / | / | . | .
C[n+]1c(-c2ccccc2)cc2c(=Cc3ccccc3)c3ccccc3n21 | 21µM | / | / | . | ?
Cc1cccc(S(=O)(=O)Nc2cccc3c2C(=O)c2ccccc2-3)c1 | 18µM | . | . | . | .
CN1CCN(c2ccc(Nc3ccnc4cc(Cl)ccc34)cc2)CC1 | ? | . | . | . | 6.5µM
COc1cc(C(=O)NCC(c2cccs2)S(=O)(=O)c2ccc(F)cc2)cc(OC)c1OC (centres undefined) | / | / | . | . | .
COc1ccc(S(=O)(=O)N/N=C\c2ccc3c(c2)OCO3)c(OC)c1 | 10µM | . | . | . | .
S=c1[nH]nc(-c2ccco2)n1/N=C/c1cccc(Cl)c1 | . | . | . | 13µM | .
COc1ccccc1NC(=O)CSc1ncc2c(n1)-c1ccccc1N(Cc1ccccc1C)S2(=O)=O | . | / | . | . | .
SMILES | Nrf2 block | B2AR arrestin | miR-21 act | Nrf2 ARE act | A549 tox
CC(=O)Nc1ccc(S(=O)(=O)Nc2ccc(C)c(C)c2)cc1 | ? | / | / | / | .
CC(C)CCNC(=O)c1cn(C)c2ccc(S(=O)(=O)N3CCOCC3)cc2c1=O | . | / | . | . | .
CN(Cc1cnc2nc(N)nc(N)c2n1)c1ccc(C(=O)NC(CCC(=O)O)C(=O)O)cc1C(F)(F)F (centres undefined) | ? | / | / | . | .
COc1ccc(-c2nc(CSCC(=O)N3CCN(c4cccc(C)c4C)CC3)c(C)o2)cc1OC | / | / | . | . | .
CCN(Cc1ccccc1)C(=O)c1ccc(NC(=O)c2ccc(OC)cc2)cc1 | 23µM | . | . | . | .
COc1cccc(C(=O)COc2cccc(NC(=O)c3cccc([N+](=O)[O-])c3)c2)c1 | 18µM | . | ? | . | .
CN(C)/N=C/C=C1\CCC/C(=C/c2cccs2)C1=O | ? | . | . | 10µM | .
COc1cccc(C2CC(c3cccs3)=NN2C(=O)CSc2nc3c(cnn3-c3ccc(F)cc3)c(=O)[nH]2)c1OC (centres undefined) | ? | . | . | . | .
CCOC(=O)/C(=N\Nc1ccc(Cl)cc1)c1csc(Nc2ccccc2)n1 | 16µM | . | . | . | ?
COc1ccc(Br)cc1Cn1nnc(C(=O)Nc2ccc(C)cc2C)c1N | 16µM | / | . | . | .
COc1ccc(C2CC(c3cccs3)=NN2C(=O)CSc2nc3c(cnn3-c3ccccc3)c(=O)[nH]2)cc1 (centres undefined) | 16µM | . | . | . | .
Cc1cc(N/N=C/c2ccccc2O)c2ccccc2n1 | 18µM | . | . | . | .
CC(C)Cn1cc(C(=O)N2CCN(c3cccc(Cl)c3)CC2)c2c3ccccc3n(C)c2c1=O | 21µM | / | ? | . | ?
CC(=O)Nc1ccc(NC(=S)NC(=O)/C=C/c2ccc(Cl)cc2)cc1 | ? | . | . | . | .
Nc1nc(-c2ccccn2)nc(N)c1Cc1ccc(Cl)cc1Cl | 6.5µM | . | . | . | ?
CS(=O)(=O)c1nc(S(=O)(=O)c2ccc(Cl)cc2)c(N2CCOCC2)s1 | ? | . | . | 6.3µM | .
C/C(=N\NC(=O)c1ccccc1Cl)c1ccccn1 | ? | . | . | . | ?
CC(/C=C/c1ccc(N(C)C)cc1)=N/N=C1/NC(=O)CC(C(=O)Nc2ccc(Cl)cc2)S1 (centres undefined) | ? | . | . | . | 18µM
Cc1nc2ccccc2n1Cc1ccccc1Br | . | . | . | .[9.22 µM] | .
O=C1CNC(=S)N1Cc1ccc(F)cc1 | . | . | . | . | .
COc1ccc(OC)c(NC2=C(c3ccccc3)C(=O)c3ccccc32)c1 | . | / | . | . | .
CC12CCC(C/C1=N\N=C1\NC(=O)/C(=C\c3cccc(Br)c3)S1)C2(C)C (centres undefined) | 18µM | . | . | . | ?
CCOc1ccc(OCc2ccc(C(=O)N/N=C(\C)c3ccccn3)cc2)cc1 | ? | . | . | . | ?
COc1ccc(CCN2C(=O)CSC2=Nc2ccc(C(C)C)cc2)cc1OC | 16µM | . | ? | . | .
COc1ccc(N(C)C(=O)CCn2cnc3onc(-c4ccc(F)cc4)c3c2=O)c(OC)c1 | . | / | . | . | .
O=C(Nc1ccc(OC(F)(F)F)cc1)NC1COc2ccccc2C1 (centres undefined) | / | / | . | . | .
Cc1ccc(NS(=O)(=O)c2ccc3c(c2)C(=O)c2ccccc2C3=O)c(C)c1 | . | . | . | . | .
CC(/C=C/c1ccc(N(C)C)cc1)=N\N=C1\NC(=O)CC(C(=O)Nc2ccccc2)S1 (centres undefined) | . | . | . | . | .
CCCc1cc(C(=O)Nc2ccc(C(=O)c3ccccc3)cc2)n(C)n1 | 21µM | . | . | . | ?
